# Data reported in PubChem BioAssay (NCI).
# About 79,000 compounds went through this panel and 15% of them were active in at least one assay; those are over-represented in the sample as a whole. Unmarked numbers belong to inactive results. Calls of active or inactive are those of the source. No stated cut-off is given here; in the data, active means growth inhibition above about 70%; inactive means the rest.
# Assays:
# [1] = NCI Yeast Anticancer Drug Screen. Data for the rad52 strain (AID 147);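 further: 0% = growth of vehicle-treated control cultures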; settings: S. cerevisiae rad52 mutant growth inhibition, hits give high values
# In short: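 Measured: yeast growth inhibition. System: strain with a defined DNA damage repair alteration. Reference: vehicle-treated control cultures.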
# [2] = NCI Yeast Anticancer Drug Screen. Data for the wt1 strain (AID 149);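 further: 0% = growth of vehicle-treated wt1 cultures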; settings: S. cerevisiae wt1 strain (SPY 50644) growth inhibition, hits give high values
# In short: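 Yeast wt1 strain exposed to compounds; growth inhibition measured relative to vehicle-treated controls.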
# [3] = NCI Yeast Anticancer Drug Screen. Data for the rad50EPP+ strain (AID 151);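 further: 0% = growth of vehicle-treated control cultures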; settings: S. cerevisiae rad50 mutant strain, hits give high values
# In short: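 One strain with a rad50 alteration (rad50EPP+) was compound-treated, its growth then compared to that of vehicle controls.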
# [4] = NCI Yeast Anticancer Drug Screen. Data for the mgt1 strain (AID 153); settings: S. cerevisiae mgt1 mutant growth inhibition, hits give high values
# In short: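 After exposure of the mgt1 yeast mutant to compound, growth was measured and reported as inhibition compared with vehicle controls.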
# [5] = NCI Yeast Anticancer Drug Screen. Data for the rad50 strain (AID 155);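 further: 0% = growth of vehicle-only cultures of the same strain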; settings: S. cerevisiae rad50 strain growth inhibition, hits give high values
# In short: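 Yeast carrying a defined DNA repair defect were exposed to test compounds, and growth was compared with vehicle-treated controls to give percent inhibition.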
# [6] = NCI Yeast Anticancer Drug Screen. Data for the mec2-1 strain (AID 157); settings: S. cerevisiae mec2-1 strain, hits give high values
# In short: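 Test agents were screened against the mec2-1 yeast strain, with defined DNA repair or cell cycle alteration. Growth was scored as inhibition against vehicle-only controls.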
# [7] = NCI Yeast Anticancer Drug Screen. Data for the rad14 strain (AID 159);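 further: 0% = growth of vehicle-treated control cultures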; settings: S. cerevisiae rad14 strain growth inhibition, hits give high values
# In short: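 Yeast cells carrying a defined DNA-repair defect were exposed to compounds, and growth inhibition was calculated relative to vehicle-treated control cultures.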
# [8] = NCI Yeast Anticancer Drug Screen. Data for the sgs1 mgt1 strain (AID 161);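 further: 0% = growth of cultures given vehicle only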; settings: S. cerevisiae sgs1 mgt1 strain, hits give high values
# In short: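 Mutant yeast exposed to compound; growth scored against vehicle-only wells.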
# [9] = NCI Yeast Anticancer Drug Screen. Data for the CLN2oe strain (AID 163);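 further: 0% = growth of vehicle-only control cultures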; settings: S. cerevisiae CLN2oe strain, hits give high values
# In short: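 Here, growth inhibition in a cell-cycle-altered yeast strain after compound exposure was quantified against vehicle control growth.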
# [10] = NCI Yeast Anticancer Drug Screen. Data for the cln2 rad14 strain (AID 165);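 further: 0% = growth equal to vehicle treated cultures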; settings: S. cerevisiae cln2 rad14 strain, hits give high values
# In short: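 Growth of compound-exposed yeast (cln2 rad14 genotype) measured and expressed as inhibition relative to vehicle.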
# [11] = NCI Yeast Anticancer Drug Screen. Data for the bub3 strain (AID 167); settings: S. cerevisiae bub3 mutant strain, hits give high values
# In short: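 Compounds were applied to a genetically altered yeast strain carrying a cell-cycle control defect. Growth inhibition was scored against vehicle-treated controls.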
# [12] = NCI Yeast Anticancer Drug Screen. Data for the wt2 strain (AID 169);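 further: 0% = growth of vehicle-treated yeast cultures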; settings: S. cerevisiae wt2 strain growth inhibition, hits give high values
# In short: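 Genetically defined yeast strains from a DNA-repair/cell-cycle panel were used. Compound-exposed yeast growth was measured, and the inhibition was calculated relative to vehicle treatment.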
# [13] = NCI Yeast Anticancer Drug Screen. Data for the mlh1 strain (AID 171);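 further: 0% = growth of vehicle-treated control cultures of the same strain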; settings: S. cerevisiae mlh1 strain growth inhibition, hits give high values
# In short: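 Here the genetically defined yeast mutant is grown with each compound, and the extent to which its growth falls below that of vehicle-exposed cells is reported.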
# [14] = NCI Yeast Anticancer Drug Screen. Data for the sgs1 strain (AID 173);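 further: 0% = growth of vehicle-only control cultures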; settings: S. cerevisiae sgs1 mutant, hits give high values
# In short: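 Relative growth inhibition, referenced to vehicle, was determined in a yeast strain with a defined alteration affecting DNA damage repair or cell cycle control after compound exposure.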
# [15] = NCI Yeast Anticancer Drug Screen. Data for the mlh1 rad18 strain (AID 175); settings: S. cerevisiae mlh1 rad18 strain growth inhibition, hits give high values
# In short: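 In this whole-cell yeast screen, a strain with altered DNA damage repair is challenged with compound, and its growth is measured against matched vehicle-treated controls.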
# [16] = NCI Yeast Anticancer Drug Screen. Data for the rad18 strain (AID 177); settings: S. cerevisiae rad18 mutant growth inhibition, hits give high values
# In short: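 Screen uses a yeast strain with a defined lesion in DNA damage repair; compound effect is read as loss of growth compared to untreated vehicle cultures.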
# [17] = at 5.0 µM (retest, dose inferred, filed as 0.5)
# [18] = at 50.0 µM (retest, dose inferred, filed as 5.0)
smiles,measurement,setting,value
OC1CSCCCSCCSCCCSC1,growth inhibition,[1]; at 1.2 µM,-53%
same,growth inhibition,[1]; at 3.7 µM,-55%
same,growth inhibition,[1]; at 11.0 µM,-49%
same,growth inhibition,[1]; at 33.0 µM,-61%
same,growth inhibition,[1]; at 100.0 µM,-48%
same,growth inhibition,[2]; at 1.2 µM,-12%
same,growth inhibition,[2]; at 3.7 µM,-16%
same,growth inhibition,[2]; at 11.0 µM,-22%
same,growth inhibition,[2]; at 33.0 µM,-25%
same,growth inhibition,[2]; at 100.0 µM,-25%
same,growth inhibition,[3]; at 1.2 µM,-30%
same,growth inhibition,[3]; at 3.7 µM,-52%
same,growth inhibition,[3]; at 11.0 µM,-49%
same,growth inhibition,[3]; at 33.0 µM,-29%
same,growth inhibition,[3]; at 100.0 µM,-35%
same,growth inhibition,[4]; at 1.2 µM,-5%
same,growth inhibition,[4]; at 3.7 µM,-6%
same,growth inhibition,[4]; at 11.0 µM,-10%
same,growth inhibition,[4]; at 33.0 µM,-9%
same,growth inhibition,[4]; at 100.0 µM,-29%
same,growth inhibition,[5]; at 1.2 µM,-28%
same,growth inhibition,[5]; at 3.7 µM,-27%
same,growth inhibition,[5]; [17],-11%
same,growth inhibition,[5]; at 11.0 µM,-3%
same,growth inhibition,[5]; at 33.0 µM,-2%
same,growth inhibition,[5]; [18],-14%
same,growth inhibition,[5]; at 50.0 µM,12.3%
same,growth inhibition,[5]; at 100.0 µM,-25%
same,growth inhibition,[6]; at 1.2 µM,-22%
same,growth inhibition,[6]; at 3.7 µM,-27%
same,growth inhibition,[6]; [17],-48%
same,growth inhibition,[6]; at 11.0 µM,-21%
same,growth inhibition,[6]; at 33.0 µM,4%
same,growth inhibition,[6]; [18],5%
same,growth inhibition,[6]; at 50.0 µM,20.5%
same,growth inhibition,[6]; at 100.0 µM,-29%
same,growth inhibition,[7]; at 1.2 µM,-35%
same,growth inhibition,[7]; at 3.7 µM,-37%
same,growth inhibition,[7]; at 11.0 µM,-28%
same,growth inhibition,[7]; at 33.0 µM,-36%
same,growth inhibition,[7]; at 100.0 µM,-47%
same,growth inhibition,[8]; [17],-1%
same,growth inhibition,[8]; [18],4%
same,growth inhibition,[8]; at 50.0 µM,28.7%
same,growth inhibition,[9]; at 1.2 µM,-5%
same,growth inhibition,[9]; at 3.7 µM,-12%
same,growth inhibition,[9]; at 11.0 µM,3%
same,growth inhibition,[9]; at 33.0 µM,17%
same,growth inhibition,[9]; at 100.0 µM,1%
same,growth inhibition,[10]; [17],12%
same,growth inhibition,[10]; [18],25%
same,growth inhibition,[10]; at 50.0 µM,10.7%
same,growth inhibition,[11]; at 1.2 µM,-8%
same,growth inhibition,[11]; at 3.7 µM,0%
same,growth inhibition,[11]; [17],16%
same,growth inhibition,[11]; at 11.0 µM,16%
same,growth inhibition,[11]; at 33.0 µM,64%
same,growth inhibition,[11]; [18],82% (active)
same,growth inhibition,[11]; at 50.0 µM,69.2%
same,growth inhibition,[11]; at 100.0 µM,68%
same,growth inhibition,[12]; at 1.2 µM,-30%
same,growth inhibition,[12]; at 3.7 µM,-17%
same,growth inhibition,[12]; at 11.0 µM,-16%
same,growth inhibition,[12]; at 33.0 µM,-31%
same,growth inhibition,[12]; at 100.0 µM,-22%
same,growth inhibition,[13]; at 1.2 µM,-4%
same,growth inhibition,[13]; at 3.7 µM,16%
same,growth inhibition,[13]; at 11.0 µM,2%
same,growth inhibition,[13]; at 33.0 µM,16%
same,growth inhibition,[13]; at 100.0 µM,-17%
same,growth inhibition,[14]; at 1.2 µM,-9%
same,growth inhibition,[14]; at 3.7 µM,-5%
same,growth inhibition,[14]; at 11.0 µM,-10%
same,growth inhibition,[14]; at 33.0 µM,-14%
same,growth inhibition,[14]; at 100.0 µM,-24%
same,growth inhibition,[15]; [17],-22%
same,growth inhibition,[15]; [18],22%
same,growth inhibition,[15]; at 50.0 µM,26.9%
same,growth inhibition,[16]; at 1.2 µM,-30%
same,growth inhibition,[16]; at 3.7 µM,-41%
same,growth inhibition,[16]; at 11.0 µM,-49%
same,growth inhibition,[16]; at 33.0 µM,-49%
same,growth inhibition,[16]; at 100.0 µM,-75%
COc1ccc2nc3cccc([N+](=O)[O-])c3c(NCCN(CCO)CCO)c2c1,growth inhibition,[1]; at 1.2 µM,75% (active)
same,growth inhibition,[1]; at 3.7 µM,92% (active)
same,growth inhibition,[1]; at 11.0 µM,94% (active)
same,growth inhibition,[1]; at 33.0 µM,96% (active)
same,growth inhibition,[1]; at 100.0 µM,96% (active)
same,growth inhibition,[2]; at 1.2 µM,-2%
same,growth inhibition,[2]; at 3.7 µM,6%
same,growth inhibition,[2]; at 11.0 µM,31%
same,growth inhibition,[2]; at 33.0 µM,73% (active)
same,growth inhibition,[2]; at 100.0 µM,77% (active)
same,growth inhibition,[3]; at 1.2 µM,3%
same,growth inhibition,[3]; at 3.7 µM,13%
same,growth inhibition,[3]; at 11.0 µM,44%
same,growth inhibition,[3]; at 33.0 µM,78% (active)
same,growth inhibition,[3]; at 100.0 µM,94% (active)
same,growth inhibition,[4]; at 1.2 µM,-3%
same,growth inhibition,[4]; at 3.7 µM,2%
same,growth inhibition,[4]; at 11.0 µM,29%
same,growth inhibition,[4]; at 33.0 µM,71% (active)
same,growth inhibition,[4]; at 100.0 µM,75% (active)
same,growth inhibition,[5]; at 1.2 µM,43%
same,growth inhibition,[5]; at 3.7 µM,81% (active)
same,growth inhibition,[5]; [17],42%
same,growth inhibition,[5]; at 11.0 µM,91% (active)
same,growth inhibition,[5]; at 33.0 µM,94% (active)
same,growth inhibition,[5]; [18],96% (active)
same,growth inhibition,[5]; at 50.0 µM,81.2% (active)
same,growth inhibition,[5]; at 100.0 µM,94% (active)
same,growth inhibition,[6]; at 1.2 µM,14%
same,growth inhibition,[6]; at 3.7 µM,82% (active)
same,growth inhibition,[6]; [17],13%
same,growth inhibition,[6]; at 11.0 µM,95% (active)
same,growth inhibition,[6]; at 33.0 µM,97% (active)
same,growth inhibition,[6]; [18],97% (active)
same,growth inhibition,[6]; at 50.0 µM,86.2% (active)
same,growth inhibition,[6]; at 100.0 µM,97% (active)
same,growth inhibition,[7]; at 1.2 µM,84% (active)
same,growth inhibition,[7]; at 3.7 µM,96% (active)
same,growth inhibition,[7]; at 11.0 µM,98% (active)
same,growth inhibition,[7]; at 33.0 µM,98% (active)
same,growth inhibition,[7]; at 100.0 µM,98% (active)
same,growth inhibition,[8]; [17],78% (active)
same,growth inhibition,[8]; [18],94% (active)
same,growth inhibition,[8]; at 50.0 µM,69.5%
same,growth inhibition,[9]; at 1.2 µM,-5%
same,growth inhibition,[9]; at 3.7 µM,-5%
same,growth inhibition,[9]; at 11.0 µM,11%
same,growth inhibition,[9]; at 33.0 µM,61%
same,growth inhibition,[9]; at 100.0 µM,91% (active)
same,growth inhibition,[10]; [17],81% (active)
same,growth inhibition,[10]; [18],96% (active)
same,growth inhibition,[10]; at 50.0 µM,83.2% (active)
same,growth inhibition,[11]; at 1.2 µM,-13%
same,growth inhibition,[11]; at 3.7 µM,-18%
same,growth inhibition,[11]; [17],-41%
same,growth inhibition,[11]; at 11.0 µM,-2%
same,growth inhibition,[11]; at 33.0 µM,52%
same,growth inhibition,[11]; [18],86% (active)
same,growth inhibition,[11]; at 50.0 µM,43.6%
same,growth inhibition,[11]; at 100.0 µM,96% (active)
same,growth inhibition,[12]; at 1.2 µM,-2%
same,growth inhibition,[12]; at 3.7 µM,-1%
same,growth inhibition,[12]; at 11.0 µM,11%
same,growth inhibition,[12]; at 33.0 µM,53%
same,growth inhibition,[12]; at 100.0 µM,93% (active)
same,growth inhibition,[13]; at 1.2 µM,5%
same,growth inhibition,[13]; at 3.7 µM,25%
same,growth inhibition,[13]; at 11.0 µM,61%
same,growth inhibition,[13]; at 33.0 µM,84% (active)
same,growth inhibition,[13]; at 100.0 µM,86% (active)
same,growth inhibition,[14]; at 1.2 µM,80% (active)
same,growth inhibition,[14]; at 3.7 µM,90% (active)
same,growth inhibition,[14]; at 11.0 µM,93% (active)
same,growth inhibition,[14]; at 33.0 µM,95% (active)
same,growth inhibition,[14]; at 100.0 µM,96% (active)
same,growth inhibition,[15]; [17],68%
same,growth inhibition,[15]; [18],97% (active)
same,growth inhibition,[15]; at 50.0 µM,74.5% (active)
same,growth inhibition,[16]; at 1.2 µM,94% (active)
same,growth inhibition,[16]; at 3.7 µM,96% (active)
same,growth inhibition,[16]; at 11.0 µM,96% (active)
same,growth inhibition,[16]; at 33.0 µM,95% (active)
same,growth inhibition,[16]; at 100.0 µM,95% (active)
